# PG9 binder = small molecules binding HIV-1 gp120 antibody PG9. TR-FRET gp120-PG9 antibody binding. actives 0.43% (n = 360,000). inhibition, % at 6.7 µM; in the data active = inhibition above about 8.5%
# HGIII-sPLA2 inh = Blocks human group III sPLA2 activity; Q9NZ20; QFRET BODIPY PC-A2 liposome hydrolysis, fluorescence; inhibition, % at 12.2 µM; actives 0.56% (n = 370,000); AID 743126;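 active = inhibition above mean plus 3 SD of compounds lying within the high and low control bounds, cut at about 19% in these data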
# Target sequence (Q9NZ20 whole entry, looked up): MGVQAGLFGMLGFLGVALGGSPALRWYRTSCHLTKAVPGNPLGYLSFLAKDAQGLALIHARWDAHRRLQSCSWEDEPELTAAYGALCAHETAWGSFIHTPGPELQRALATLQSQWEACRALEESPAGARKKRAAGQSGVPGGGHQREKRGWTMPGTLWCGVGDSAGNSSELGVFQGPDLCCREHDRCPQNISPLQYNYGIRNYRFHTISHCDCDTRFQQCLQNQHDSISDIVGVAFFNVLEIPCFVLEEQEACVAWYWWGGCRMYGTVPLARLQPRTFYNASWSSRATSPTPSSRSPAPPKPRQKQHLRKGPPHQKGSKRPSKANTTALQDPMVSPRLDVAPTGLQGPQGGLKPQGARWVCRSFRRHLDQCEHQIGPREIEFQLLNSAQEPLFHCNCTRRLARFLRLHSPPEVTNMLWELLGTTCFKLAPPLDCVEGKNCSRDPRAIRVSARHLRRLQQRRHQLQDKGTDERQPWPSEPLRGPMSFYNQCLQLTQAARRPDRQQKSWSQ
# MsrA act = bovine methionine sulfoxide reductase A activation; activation, % at 10.6 µM; actives 0.3% (n = 360,000); AID 602163; purified bovine MsrA, absorbance read-out; in the data active = activation above about 7.5%
# rCAG binder = binds r(CAG) RNA repeats | r(CAG) RNA repeat, TO-PRO-1 dye displacement fluorescence | inhibition, % at 3 µM | actives 1.3% (n = 370,000);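 active = inhibition above the plate cutoff, the mean of all test compounds on that plate plus 3 SD, cut at about 35% in these data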;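 note: higher means more dye released from RNA so lower well fluorescence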
# MsrA inhibitor = bovine MsrA inhibition | purified bovine MsrA, absorbance read-out | inhibition, % at 15.5 µM | AID 651718 | actives 0.75% (n = 360,000); in the data active = inhibition above about 4.5%
# rCAG bind conf = r(CAG) RNA repeat binding, confirmation; shares compounds with rCAG binder; TO-PRO-1 dye displacement fluorescence; inhibition, % at 3 µM; actives 70% (n = 4,300); AID 652065;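 active = inhibition above a per-plate cutoff, the mean inhibition of sample wells plus 3 SD, cut at about 35% in these data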;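 note: loss of TO-PRO-1 fluorescence as compound displaces dye from 1x1 AA loop RNA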
# DNA CAG counter = disrupts DNA CAG TO-PRO-1 complex, flagging rCAG hits; inhibition, % at 3 µM; d(CAG) DNA oligo TO-PRO-1 dye displacement, fluorescence; actives 94% (n = 4,300); shares compounds with rCAG binder; AID 652068;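 active = inhibition above its plate's cutoff, the mean test-well inhibition plus 3 SD, cut at about 4.8% in these data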;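 note: hits displace the dye from DNA and so lower well fluorescence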
# Numbers stand for hits; i = inactive; nt = not tested or not shown. Compounds with a hit are over-represented: about 3.2% of the library has one in this group of screens.
SMILES,PG9 binder,HGIII-sPLA2 inh,MsrA act,rCAG binder,MsrA inhibitor,rCAG bind conf,DNA CAG counter
CCC[C@H]1[C@@H](OC(=O)NC2CCCCC2)CC[C@@]23CCCN2C(=O)CCC[C@@H]13,nt,i,nt,nt,nt,nt,nt
Cc1cccc(S(=O)(=O)Nc2ccc(S(=O)(=O)Nc3nccs3)cc2)c1,i,i,i,i,i,nt,nt
COc1ccc([C@@H]2CC=C(C(=O)O)[C@H](c3ccc(C(C)(C)C)cc3)N2S(=O)(=O)c2ccc(C)cc2)cc1OC,i,i,i,67,i,66,28
O=C(O)c1cc(-c2c[nH]c3ccccc23)nc2cc3ccccc3cc12,i,i,i,54,i,35,13
O=C(Cc1nnc(NC(=O)Nc2ccc(F)cc2)s1)Nc1ccccc1,i,i,i,38,i,i,15
CC(Nc1c([N+](=O)[O-])c(=O)oc2ccccc12)C(Cl)c1ccccc1 (stereo not given),i,i,i,i,i,nt,nt
CC(C)[C@@H]1Cc2[nH]c(=S)[nH]c(=O)c2[C@H](C)O1,i,i,i,i,i,nt,nt
CC(C)(C)OC(=O)n1ccc2ccc(-c3ccc4cc[nH]c4c3)cc21,nt,i,nt,i,nt,nt,nt
NS(=O)(=O)c1ccc2nc(NC(=O)Nc3ccc(F)cc3)sc2c1,i,i,i,57,i,i,24
CN(CCO)c1nc(N)c2c(N)nc3c(c2c1C#N)CC(=O)N3Cc1cccs1,i,i,i,38,i,i,9.2
Cc1nc(NS(=O)(=O)c2ccccc2)sc1NC(=O)Nc1ccc(Cl)cc1,i,i,i,48.5,i,38.1,15.1
Cc1ccc(-c2nn(-c3ccccc3)cc2C(=O)Nc2ccc(C(=O)O)cc2)cc1,i,i,i,44.4,i,36.9,8.2
CC(C)(C)C(=O)OC12CCCN(C1)/C(=C/c1ccccc1)C2 (stereo not given),nt,i,nt,i,nt,nt,nt
CCSc1nnc(NC(=O)CSc2sc3c(O)cc(=O)[nH]c3c2C#N)s1,i,i,i,58,i,63,28
NC1=[N+](Cc2ccccc2)C[C@H]2C(=C3CCCC[C@H]3n3c(=O)n(-c4ccccc4)c(=O)n32)N1,nt,i,nt,i,nt,nt,nt
Nc1nc2ccccc2n1/N=C/c1cccnc1,i,i,i,i,i,nt,nt
CCC(C)(C)c1ccc(Oc2cccc(C(=O)O)c2)cc1,i,i,i,39.4,i,i,i
CC1(C(=O)NS(=O)(=O)c2ccc(C#N)cc2)CCN1C(=O)C1(c2ccc(Cl)cc2)CC1 (stereo not given),i,i,i,i,i,nt,nt
COc1ccccc1NC(=O)C1=C(C)NC(SCC(=O)Nc2ccc(C(=O)O)cc2)=C(C#N)C1c1cccs1 (stereo not given),i,i,i,46,i,39,12
CN1C(=O)/C(=C\c2cccc(OCc3ccccc3)c2)SC1=S,i,i,i,i,i,nt,nt
Cc1ccc(NS(=O)(=O)c2cc(NC(=O)c3cc(=O)[nH]c(=O)[nH]3)ccc2Cl)c(C)c1,i,i,i,54,i,61,20
Cc1nc(CNS(=O)(=O)c2cccc(F)c2)cs1,i,i,i,i,i,nt,nt
COc1cccc(C2C(C(=O)c3cccs3)=C(O)C(=O)N2CCN2CCOCC2)c1 (stereo not given),i,i,i,i,i,nt,nt
Cc1cc(/C=C2/C(=N)N3C(=NC2=O)SN=C3S(C)(=O)=O)c(C)n1-c1ccc(F)cc1,i,i,i,69,i,79,47
COc1ccccc1OCCCOc1cccc(/C=C2\SC(=O)NC2=O)c1,i,i,i,78,i,83,51
SMILES,PG9 binder,HGIII-sPLA2 inh,MsrA act,rCAG binder,MsrA inhibitor,rCAG bind conf,DNA CAG counter
O=C(Nc1ccc(-c2csc(Nc3ccc(Cl)cc3)n2)cc1)c1cccc(C(F)(F)F)c1,i,i,nt,44,i,i,11
O=C(O)c1ccc(NS(=O)(=O)c2ccc3c(c2)C2C=CCC2C(c2ccccc2F)N3)cc1 (stereo not given),i,i,i,88,i,61,27
CC(C)[C@@H]1NC(=O)[C@H]2C[C@@]3(c4ccccc4)c4ccccc4N[C@H]3N2C1=O,nt,i,nt,i,nt,nt,nt
NNC(=O)COc1ccccc1F,i,i,i,i,i,nt,nt
O=C(CCCN=C1NS(=O)(=O)c2ccccc21)OCc1ccc(F)cc1,i,i,i,i,i,nt,nt
CC1(C(=O)NS(=O)(=O)c2ccc(Cl)cc2)CCN1C(=O)C1(c2ccc(Cl)cc2)CCC1 (stereo not given),i,i,i,55.3,i,55.6,18.1

# Source: PubChem
